Data: paper PMC7862700, “An all-to-all approach to the identification of sequence-specific readers for epigenetic DNA modifications on cytosine”

How the values were obtained:
Assay in all cases: DAPPL (digital affinity profiling via proximity ligation, sequencing); 10 mM Tris-HCl pH 7.5, 50 mM NaCl, 1 mM DTT, 4% glycerol, room temperature, 30 min; GST-TFs on glutathione beads, 16-mer random dsDNA library, 0.1% formaldehyde crosslink after washing; high values mean tight binding
FEV = biological target: T1, FEV (Homo sapiens, UniProt Q99581 1-238); conditions: protein: recombinant; tags: N-terminal GST; dsDNA, one strand shown
T1 sequence: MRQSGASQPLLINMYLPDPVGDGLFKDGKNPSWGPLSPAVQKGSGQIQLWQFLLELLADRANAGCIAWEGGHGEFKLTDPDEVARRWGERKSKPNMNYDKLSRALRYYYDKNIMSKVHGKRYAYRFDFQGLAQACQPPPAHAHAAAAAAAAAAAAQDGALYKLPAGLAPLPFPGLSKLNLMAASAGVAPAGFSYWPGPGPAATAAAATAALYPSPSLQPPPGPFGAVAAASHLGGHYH
Summary of the method: (§1)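 Binding signal is each hexamer's read frequency for a factor divided by its frequency in the tag-only sample. The factors were GST-fused human transcription factors from yeast, captured on glutathione beads, DNA-barcoded and pooled with that sample. Pools were incubated with 200 nmole of a random double-stranded 16-mer DNA library in Tris/NaCl/DTT/glycerol buffer at room temperature for 30 min, then washed, crosslinked with 0.1% formaldehyde, proximity-ligated with BsaI/T4 ligase (1 h, 37 °C), PCR-amplified and sequenced on an Illumina NextSeq500.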

ETV5 = ETV5 (Homo sapiens, UniProt P41161 1-510); conditions: protein: recombinant; tags: N-terminal GST; dsDNA, one strand shown
Summary of the method: as §1

HSF1 = HSF1 (Homo sapiens, UniProt Q00613 1-529); conditions: protein: recombinant; tags: N-terminal GST; chain copies: 3; dsDNA, one strand shown
Summary of the method: as §1

SPIC = biological target: T2, SPIC (Homo sapiens, UniProt Q8N5J4 1-248); conditions: protein: recombinant; tags: N-terminal GST; dsDNA, one strand shown
T2 sequence: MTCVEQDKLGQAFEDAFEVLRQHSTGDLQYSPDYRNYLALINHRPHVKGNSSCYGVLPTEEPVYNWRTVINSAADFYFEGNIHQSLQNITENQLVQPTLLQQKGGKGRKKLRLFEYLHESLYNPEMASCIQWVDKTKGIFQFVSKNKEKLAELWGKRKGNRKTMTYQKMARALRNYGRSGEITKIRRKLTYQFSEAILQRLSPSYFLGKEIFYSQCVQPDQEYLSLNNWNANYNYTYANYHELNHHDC
Summary of the method: as §1

ELF4 = ELF4 (Homo sapiens, UniProt Q99607 1-663); conditions: protein: recombinant; tags: N-terminal GST; dsDNA, one strand shown
Summary of the method: as §1

ELK4 = biological target: T3, ELK4 (Homo sapiens, UniProt P28324-2 1-405); conditions: protein: recombinant; tags: N-terminal GST; dsDNA, one strand shown
T3 sequence: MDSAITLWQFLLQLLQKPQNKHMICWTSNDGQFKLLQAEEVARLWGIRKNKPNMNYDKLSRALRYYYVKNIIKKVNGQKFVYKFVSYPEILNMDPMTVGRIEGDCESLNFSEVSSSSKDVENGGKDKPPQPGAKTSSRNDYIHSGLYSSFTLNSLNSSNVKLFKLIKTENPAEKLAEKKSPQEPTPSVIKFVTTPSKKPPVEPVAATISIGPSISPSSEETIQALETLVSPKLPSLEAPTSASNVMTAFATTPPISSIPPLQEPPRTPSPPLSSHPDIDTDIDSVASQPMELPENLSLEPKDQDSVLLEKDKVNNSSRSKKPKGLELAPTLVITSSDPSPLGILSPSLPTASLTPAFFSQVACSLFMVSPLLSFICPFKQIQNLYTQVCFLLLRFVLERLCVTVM
Summary of the method: as §1

ETV2 = biological target: T4, ETV2 (Homo sapiens, UniProt O00321 1-342); conditions: protein: recombinant; tags: N-terminal GST; dsDNA, one strand shown
T4 sequence: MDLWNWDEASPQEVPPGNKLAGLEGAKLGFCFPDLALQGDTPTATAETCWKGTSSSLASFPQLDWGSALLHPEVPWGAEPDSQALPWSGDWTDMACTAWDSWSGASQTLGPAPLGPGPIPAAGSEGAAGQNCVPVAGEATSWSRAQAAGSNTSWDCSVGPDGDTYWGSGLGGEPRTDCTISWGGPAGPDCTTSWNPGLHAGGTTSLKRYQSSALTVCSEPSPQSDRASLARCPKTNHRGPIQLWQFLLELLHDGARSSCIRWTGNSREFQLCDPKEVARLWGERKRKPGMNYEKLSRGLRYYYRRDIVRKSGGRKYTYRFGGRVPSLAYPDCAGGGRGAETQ
Summary of the method: as §1

ELF3 = biological target: T5, ELF3 (Homo sapiens, UniProt P78545 1-371); conditions: protein: recombinant; tags: N-terminal GST; dsDNA, one strand shown
T5 sequence: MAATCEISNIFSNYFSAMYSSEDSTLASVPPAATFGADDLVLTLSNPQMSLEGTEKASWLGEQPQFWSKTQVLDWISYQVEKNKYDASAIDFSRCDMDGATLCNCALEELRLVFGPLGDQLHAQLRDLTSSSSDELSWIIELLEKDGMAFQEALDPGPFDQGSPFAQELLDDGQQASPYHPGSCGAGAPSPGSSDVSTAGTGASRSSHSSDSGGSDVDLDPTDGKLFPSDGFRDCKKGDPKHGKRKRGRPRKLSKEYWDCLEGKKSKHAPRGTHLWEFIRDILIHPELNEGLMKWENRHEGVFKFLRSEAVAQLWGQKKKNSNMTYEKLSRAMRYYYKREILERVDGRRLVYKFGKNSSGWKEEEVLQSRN
Summary of the method: as §1

CRX = CRX (Homo sapiens, UniProt O43186 1-299); conditions: protein: recombinant; tags: N-terminal GST; dsDNA, one strand shown
Summary of the method: as §1

ETV1 = ETV1 (Homo sapiens, UniProt P50549 1-477); conditions: protein: recombinant; tags: N-terminal GST; dsDNA, one strand shown
Summary of the method: as §1

ERF = biological target: T6, ERF (Homo sapiens, UniProt P50548 1-548); conditions: protein: recombinant; tags: N-terminal GST; dsDNA, one strand shown
T6 sequence: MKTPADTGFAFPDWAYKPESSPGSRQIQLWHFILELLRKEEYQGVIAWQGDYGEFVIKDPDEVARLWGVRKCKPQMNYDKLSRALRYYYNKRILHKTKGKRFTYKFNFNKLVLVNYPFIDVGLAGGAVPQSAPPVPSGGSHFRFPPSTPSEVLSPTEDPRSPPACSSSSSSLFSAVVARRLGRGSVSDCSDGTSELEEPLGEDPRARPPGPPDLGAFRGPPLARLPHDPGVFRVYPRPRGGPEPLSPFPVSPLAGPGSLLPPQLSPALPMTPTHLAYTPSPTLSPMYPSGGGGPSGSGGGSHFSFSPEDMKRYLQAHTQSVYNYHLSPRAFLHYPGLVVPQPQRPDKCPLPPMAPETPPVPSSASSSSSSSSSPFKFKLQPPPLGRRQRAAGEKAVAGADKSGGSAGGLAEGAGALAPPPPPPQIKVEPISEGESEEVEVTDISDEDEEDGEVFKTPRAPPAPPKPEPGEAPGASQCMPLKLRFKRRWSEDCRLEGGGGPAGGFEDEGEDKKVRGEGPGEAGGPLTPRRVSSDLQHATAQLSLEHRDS
Summary of the method: as §1

ETV3L = biological target: T7, ETV3L (Homo sapiens, UniProt Q6ZN32 1-361); conditions: protein: recombinant; tags: N-terminal GST; dsDNA, one strand shown
T7 sequence: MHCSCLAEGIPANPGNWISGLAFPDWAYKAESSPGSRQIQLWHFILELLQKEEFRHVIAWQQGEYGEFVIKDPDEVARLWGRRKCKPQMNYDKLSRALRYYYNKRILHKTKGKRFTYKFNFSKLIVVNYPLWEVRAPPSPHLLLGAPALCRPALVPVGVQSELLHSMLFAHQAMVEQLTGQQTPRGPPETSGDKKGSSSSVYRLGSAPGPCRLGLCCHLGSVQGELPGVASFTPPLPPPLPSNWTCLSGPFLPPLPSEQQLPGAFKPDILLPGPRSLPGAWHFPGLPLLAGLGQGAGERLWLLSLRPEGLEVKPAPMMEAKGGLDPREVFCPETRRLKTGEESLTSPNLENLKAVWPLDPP
Summary of the method: as §1

ETS2 = biological target: T8, ETS2 (Homo sapiens, UniProt P15036 1-469); conditions: protein: recombinant; tags: N-terminal GST; dsDNA, one strand shown
T8 sequence: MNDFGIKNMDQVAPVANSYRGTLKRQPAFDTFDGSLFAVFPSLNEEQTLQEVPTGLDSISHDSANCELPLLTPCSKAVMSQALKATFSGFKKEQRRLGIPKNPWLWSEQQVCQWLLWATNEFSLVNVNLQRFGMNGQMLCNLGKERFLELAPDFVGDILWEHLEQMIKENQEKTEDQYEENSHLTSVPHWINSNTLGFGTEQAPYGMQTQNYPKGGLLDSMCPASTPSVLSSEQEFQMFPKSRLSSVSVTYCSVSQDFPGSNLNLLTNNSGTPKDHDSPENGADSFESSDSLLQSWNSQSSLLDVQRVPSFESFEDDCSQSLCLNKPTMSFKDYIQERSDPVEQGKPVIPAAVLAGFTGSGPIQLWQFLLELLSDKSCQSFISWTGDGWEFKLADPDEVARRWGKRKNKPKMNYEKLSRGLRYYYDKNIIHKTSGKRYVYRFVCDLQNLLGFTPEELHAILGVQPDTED
Summary of the method: as §1

SPDEF = biological target: T9, SPDEF (Homo sapiens, UniProt O95238 1-335); conditions: protein: recombinant; tags: N-terminal GST; dsDNA, one strand shown
T9 sequence: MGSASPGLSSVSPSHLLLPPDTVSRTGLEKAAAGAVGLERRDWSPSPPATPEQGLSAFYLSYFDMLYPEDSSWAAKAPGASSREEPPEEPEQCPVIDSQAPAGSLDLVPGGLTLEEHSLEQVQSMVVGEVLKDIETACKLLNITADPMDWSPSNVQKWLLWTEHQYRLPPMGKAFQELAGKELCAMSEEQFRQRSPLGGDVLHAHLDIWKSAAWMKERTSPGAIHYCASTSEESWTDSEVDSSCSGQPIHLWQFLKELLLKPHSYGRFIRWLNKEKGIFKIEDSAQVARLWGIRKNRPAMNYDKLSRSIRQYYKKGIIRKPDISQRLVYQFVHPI
Summary of the method: as §1

ETV7 = biological target: T10, ETV7 (Homo sapiens, UniProt Q9Y603 1-341); conditions: protein: recombinant; tags: N-terminal GST; dsDNA, one strand shown
T10 sequence: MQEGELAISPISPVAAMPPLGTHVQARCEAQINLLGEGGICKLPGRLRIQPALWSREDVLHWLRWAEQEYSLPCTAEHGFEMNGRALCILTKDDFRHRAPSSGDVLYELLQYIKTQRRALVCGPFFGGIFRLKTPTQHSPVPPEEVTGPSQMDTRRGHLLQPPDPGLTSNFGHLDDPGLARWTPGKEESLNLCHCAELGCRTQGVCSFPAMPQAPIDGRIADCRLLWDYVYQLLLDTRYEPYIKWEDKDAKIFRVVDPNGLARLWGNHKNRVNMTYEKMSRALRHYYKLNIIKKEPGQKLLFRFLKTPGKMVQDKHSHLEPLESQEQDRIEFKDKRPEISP
Summary of the method: as §1

ELF5 = biological target: T11, ELF5 (Homo sapiens, UniProt Q9UKW6-2 1-255); conditions: protein: recombinant; tags: N-terminal GST; dsDNA, one strand shown
T11 sequence: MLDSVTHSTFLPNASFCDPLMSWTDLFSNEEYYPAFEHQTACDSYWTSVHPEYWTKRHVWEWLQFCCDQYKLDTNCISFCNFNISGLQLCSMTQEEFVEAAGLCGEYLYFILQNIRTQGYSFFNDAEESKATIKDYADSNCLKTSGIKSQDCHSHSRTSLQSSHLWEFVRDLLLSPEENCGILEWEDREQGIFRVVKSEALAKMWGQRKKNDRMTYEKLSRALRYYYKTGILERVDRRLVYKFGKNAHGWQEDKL
Summary of the method: as §1

ETV3 = biological target: T12, ETV3 (Homo sapiens, UniProt P41162-2 1-143); conditions: protein: recombinant; tags: N-terminal GST; dsDNA, one strand shown
T12 sequence: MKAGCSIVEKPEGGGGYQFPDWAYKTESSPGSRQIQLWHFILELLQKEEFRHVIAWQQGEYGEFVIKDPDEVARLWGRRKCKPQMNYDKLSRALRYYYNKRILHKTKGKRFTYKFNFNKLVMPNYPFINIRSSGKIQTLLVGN
Summary of the method: as §1

ETV6 = ETV6 (Homo sapiens, UniProt P41212 1-452); conditions: protein: recombinant; tags: N-terminal GST; dsDNA, one strand shown
Summary of the method: as §1

Sequence of ETV6 (P41212 whole entry): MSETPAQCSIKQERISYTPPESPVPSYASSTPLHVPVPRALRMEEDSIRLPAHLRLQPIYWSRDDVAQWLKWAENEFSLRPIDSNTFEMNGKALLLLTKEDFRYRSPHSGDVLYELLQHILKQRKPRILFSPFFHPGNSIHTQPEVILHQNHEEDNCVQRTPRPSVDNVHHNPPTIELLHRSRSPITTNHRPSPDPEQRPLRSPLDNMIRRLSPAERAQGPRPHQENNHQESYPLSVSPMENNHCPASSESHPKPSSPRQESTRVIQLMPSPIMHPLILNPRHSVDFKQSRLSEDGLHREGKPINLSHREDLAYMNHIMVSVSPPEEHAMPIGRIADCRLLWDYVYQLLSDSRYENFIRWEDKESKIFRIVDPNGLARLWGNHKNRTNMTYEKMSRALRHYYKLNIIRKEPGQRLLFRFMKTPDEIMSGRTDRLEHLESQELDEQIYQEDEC
Sequence of ETV5 (P41161 whole entry): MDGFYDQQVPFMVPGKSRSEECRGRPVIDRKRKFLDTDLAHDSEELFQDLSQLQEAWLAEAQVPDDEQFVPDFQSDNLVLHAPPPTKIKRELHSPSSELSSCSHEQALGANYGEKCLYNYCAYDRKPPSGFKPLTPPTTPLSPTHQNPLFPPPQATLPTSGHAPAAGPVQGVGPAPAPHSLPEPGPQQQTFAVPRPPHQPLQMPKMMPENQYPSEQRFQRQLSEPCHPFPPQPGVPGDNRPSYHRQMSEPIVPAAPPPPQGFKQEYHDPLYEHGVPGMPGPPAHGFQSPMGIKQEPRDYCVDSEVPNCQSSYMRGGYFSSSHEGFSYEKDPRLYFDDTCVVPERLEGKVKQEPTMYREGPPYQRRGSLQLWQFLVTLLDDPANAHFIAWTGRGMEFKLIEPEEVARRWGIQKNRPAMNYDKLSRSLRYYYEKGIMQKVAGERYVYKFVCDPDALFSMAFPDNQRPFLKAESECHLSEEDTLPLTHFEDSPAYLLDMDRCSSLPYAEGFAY
Sequence of HSF1 (Q00613 whole entry): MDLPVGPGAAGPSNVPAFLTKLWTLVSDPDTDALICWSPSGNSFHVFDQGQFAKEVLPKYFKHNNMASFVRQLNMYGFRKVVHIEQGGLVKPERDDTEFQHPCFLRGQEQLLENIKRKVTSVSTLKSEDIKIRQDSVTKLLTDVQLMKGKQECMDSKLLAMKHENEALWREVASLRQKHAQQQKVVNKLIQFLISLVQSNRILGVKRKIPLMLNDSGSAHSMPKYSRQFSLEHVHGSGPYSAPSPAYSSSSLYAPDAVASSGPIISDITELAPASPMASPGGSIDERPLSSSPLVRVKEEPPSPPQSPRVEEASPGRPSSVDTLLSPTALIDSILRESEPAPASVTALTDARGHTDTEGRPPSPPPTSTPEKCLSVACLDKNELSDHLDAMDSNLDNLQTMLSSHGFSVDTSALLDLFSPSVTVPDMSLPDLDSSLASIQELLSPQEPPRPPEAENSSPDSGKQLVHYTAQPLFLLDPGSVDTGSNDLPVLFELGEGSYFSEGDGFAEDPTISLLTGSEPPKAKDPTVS
Sequence of ELF4 (Q99607 whole entry): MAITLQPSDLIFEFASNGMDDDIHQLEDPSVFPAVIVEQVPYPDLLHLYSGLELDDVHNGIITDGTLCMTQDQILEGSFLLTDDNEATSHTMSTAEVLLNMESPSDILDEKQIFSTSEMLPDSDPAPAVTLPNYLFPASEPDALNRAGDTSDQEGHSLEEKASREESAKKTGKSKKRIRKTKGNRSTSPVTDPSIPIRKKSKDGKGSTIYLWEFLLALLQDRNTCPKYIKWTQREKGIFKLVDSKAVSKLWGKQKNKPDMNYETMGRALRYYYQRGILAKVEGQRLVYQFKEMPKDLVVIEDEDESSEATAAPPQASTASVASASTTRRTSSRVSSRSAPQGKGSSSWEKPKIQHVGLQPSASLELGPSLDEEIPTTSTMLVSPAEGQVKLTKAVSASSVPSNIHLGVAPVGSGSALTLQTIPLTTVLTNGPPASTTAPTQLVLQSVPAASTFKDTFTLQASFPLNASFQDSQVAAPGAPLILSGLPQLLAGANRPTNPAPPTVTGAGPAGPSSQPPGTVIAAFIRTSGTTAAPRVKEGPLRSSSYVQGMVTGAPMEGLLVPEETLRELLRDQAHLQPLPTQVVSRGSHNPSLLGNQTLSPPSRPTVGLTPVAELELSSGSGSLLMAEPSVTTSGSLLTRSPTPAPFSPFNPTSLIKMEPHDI
Sequence of ETV1 (P50549 whole entry): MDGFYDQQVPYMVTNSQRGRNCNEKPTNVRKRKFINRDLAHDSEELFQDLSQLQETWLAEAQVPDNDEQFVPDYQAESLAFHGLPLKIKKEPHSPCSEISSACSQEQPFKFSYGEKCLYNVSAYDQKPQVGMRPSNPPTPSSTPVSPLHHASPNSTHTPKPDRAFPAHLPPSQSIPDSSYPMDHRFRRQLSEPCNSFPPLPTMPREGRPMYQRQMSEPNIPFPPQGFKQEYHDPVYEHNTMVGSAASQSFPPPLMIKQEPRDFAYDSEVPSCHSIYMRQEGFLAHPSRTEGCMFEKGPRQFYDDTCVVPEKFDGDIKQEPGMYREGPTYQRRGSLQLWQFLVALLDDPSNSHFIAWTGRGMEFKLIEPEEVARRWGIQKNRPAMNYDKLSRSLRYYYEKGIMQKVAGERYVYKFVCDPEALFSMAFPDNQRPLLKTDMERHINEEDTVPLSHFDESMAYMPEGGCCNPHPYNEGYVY
Sequence of CRX (O43186 whole entry): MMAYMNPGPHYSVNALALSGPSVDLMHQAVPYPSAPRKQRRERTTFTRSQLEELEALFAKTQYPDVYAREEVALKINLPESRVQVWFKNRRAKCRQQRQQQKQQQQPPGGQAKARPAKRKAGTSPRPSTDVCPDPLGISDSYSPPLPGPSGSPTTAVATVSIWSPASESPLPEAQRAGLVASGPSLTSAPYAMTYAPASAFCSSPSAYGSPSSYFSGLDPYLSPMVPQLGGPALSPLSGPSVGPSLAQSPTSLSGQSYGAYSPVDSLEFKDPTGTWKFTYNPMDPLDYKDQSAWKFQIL

Sequence: AATACT
- binding signal (FEV): 1.21 fold enrichment (6-mer frequency, TF over GST control)
- binding signal (ETV5): 1.27 fold enrichment (6-mer frequency, TF over GST control)
- binding signal (HSF1): 1.34 fold enrichment (6-mer frequency, TF over GST control)
- binding signal (SPIC): 1.25 fold enrichment (6-mer frequency, TF over GST control)
- binding signal (ELF4): 1.16 fold enrichment (6-mer frequency, TF over GST control)
- binding signal (ELK4): 1.24 fold enrichment (6-mer frequency, TF over GST control)
- binding signal (ETV2): 1.36 fold enrichment (6-mer frequency, TF over GST control)
- binding signal (ELF3): 1.26 fold enrichment (6-mer frequency, TF over GST control)
- binding signal (CRX): 1.47 fold enrichment (6-mer frequency, TF over GST control)
- binding signal (ETV1): 1.26 fold enrichment (6-mer frequency, TF over GST control)
- binding signal (ERF): 1.19 fold enrichment (6-mer frequency, TF over GST control)
- binding signal (ETV3L): 1.24 fold enrichment (6-mer frequency, TF over GST control)
- binding signal (ETS2): 1.23 fold enrichment (6-mer frequency, TF over GST control)
- binding signal (SPDEF): 1.15 fold enrichment (6-mer frequency, TF over GST control)
- binding signal (ETV7): 1.31 fold enrichment (6-mer frequency, TF over GST control)
- binding signal (ELF5): 1.37 fold enrichment (6-mer frequency, TF over GST control)
- binding signal (ETV3): 1.28 fold enrichment (6-mer frequency, TF over GST control)
- binding signal (ETV6): 1.4 fold enrichment (6-mer frequency, TF over GST control)
